Measured values: PubChem BioAssay (NCI)
This is part of a sample that, as a whole, favours compounds with a hit. Of some 83,000 tested, about 20% had one in any assay.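 Testing used 96-well plates and a 48-hour single-concentration exposure. Example: -40 means 40% of the starting cells died.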 Unmarked numbers belong to inactive results. Active and inactive are the calls of the source. Rule for the calls: active = growth percent below 10; inactive = the rest.

Tested on: UACC-62 melanoma
Assay: NCI-60 one-dose screen, 48 h (100 = growth as untreated, 0 = no growth, -100 = all killed)
Details: 10 µM unless noted

**Q.** How did the growth turn out when `CN1[C@@H]2CC[C@H]1/C(=C\c1ccccc1)C(=O)/C2=C/c1ccccc1` was run?
**A.** 26.6%

**Q.** Which growth does the source give for `O=C1c2c(c3c4cccc(F)c4[nH]c3c3ccc4ccccc4c23)C(=O)N1O` here?
**A.** 26.9%

**Q.** For `CN(C)CCC(=O)c1ccc([N+](=O)[O-])cc1`, which growth is on record?
**A.** 98.6%

**Q.** For `Cc1ccc(-c2nc3ccccn3c2/C=C2/C(=O)Nc3cc(Cl)ccc32)cc1`, which growth is on record?
**A.** 74.1%

**Q.** For `CC(=O)[C@@H]1CC[C@]2(C(N)=O)CC[C@]3(C)[C@H](CC[C@@H]4[C@@]5(C)CCCNC(C)(C)[C@@H]5CC[C@]43C)[C@@H]12`, which growth is on record?
**A.** 83.5%

**Q.** With `CC(C)N1C(=O)S/C(=C2/SC(=O)N(C(C)C)C2=O)C1=O` as the compound, how does the growth read?
**A.** 91.6%

**Q.** With `NS(=O)(=O)c1ccc(CCN2C(=O)C3C(C2=O)C2(Cl)C(Cl)=C(Cl)C3(Cl)C2(Cl)Cl)cc1` (stereo not drawn) as the compound, how does the growth read?
**A.** 75.2%

**Q.** How did the growth turn out when `Nc1c(S(=O)(=O)O)cc2c3c(cccc13)C(=O)OC2=O` was run?
**A.** 97.8%

**Q.** `O=C(CCN1CCCC1)c1ccc([N+](=O)[O-])cc1` was tested. Which growth did it give?
**A.** 105%

**Q.** With `O=C1Nc2ccc(F)cc2/C1=C\c1c(-c2ccccc2)nc2ccccn12` as the compound, how does the growth read?
**A.** 60.7%

**Q.** `O=Cc1ccc(-c2cn3ccnc3c(-c3ccc4ncn(Cc5ccccc5)c4c3)n2)cc1` was tested. Which growth did it give?
**A.** 62.9%

**Q.** With `N#C/C(=C\c1ccc(C(F)(F)F)cc1)c1cc2ccccc2[nH]1` as the compound, how does the growth read?
**A.** 95.1%

**Q.** `O=C1c2cccc3c(-c4ccc5c(c4)ncn5C4CCCCC4)ccc(c23)C(=O)N1c1nc2ccccc2s1` was tested. Which growth did it give?
**A.** 73%

**Q.** For `Cc1cccc(-c2cn3ccnc3c(-c3ccc4ncn(Cc5ccccc5)c4c3)n2)c1`, which growth is on record?
**A.** 97.5%

**Q.** `CCOC(=O)C1=C(CCl)NC(=O)NC1c1ccc2c(c1)OCO2` (stereo not drawn) was tested. Which growth did it give?
**A.** 31.4%

**Q.** With `CCCN1[C@@H]2CC[C@H]1/C(=C\c1ccc(OC)c(OC)c1)C(=O)/C2=C/c1ccc(OC)c(OC)c1` as the compound, how does the growth read?
**A.** 32%

**Q.** `COc1ccc(C(=O)C2C(C#N)C(C#N)C3c4ccccc4C=CN23)cc1` (stereo not drawn) was tested. Which growth did it give?
**A.** 63%

**Q.** Which growth does the source give for `O=C(C[n+]1cccc2ccccc21)c1ccc(O)c(O)c1` here?
**A.** 69.7%

**Q.** `COc1ccc(C(=O)c2nc3ccccc3n2CC(=O)c2ccc(F)cc2)cc1` was tested. Which growth did it give?
**A.** 65.3%

**Q.** Which growth does the source give for `CC(=O)[C@@H]1CC[C@]2(CO)CC[C@]3(C)[C@H](CC[C@@H]4[C@@]5(C)CCCNC(C)(C)[C@@H]5CC[C@]43C)[C@@H]12` here?
**A.** 94.7%

**Q.** For `NS(=O)(=O)c1ccc(CCN2C(=O)C=CC2=O)cc1`, which growth is on record?
**A.** 104%

**Q.** With `Nc1ccccc1NC(=O)c1ccc(-n2nc(-c3ccccc3)c3ccccc32)cc1` as the compound, how does the growth read?
**A.** 77.5%

**Q.** `N#CC1C(C#N)C2c3ccccc3C=CN2C1C(=O)c1ccc(Br)cc1` (stereo not drawn) was tested. Which growth did it give?
**A.** 98.4%

**Q.** For `O=C(CNCCN1CCOCC1)N1c2cccc3cccc(c23)N(C(=O)CNCCN2CCOCC2)C1c1cn(-c2ccccc2)nc1-c1cccc([N+](=O)[O-])c1`, which growth is on record?
**A.** 94.8%

**Q.** For `C=C(C)[C@@H]1CC[C@]2(C(=O)N[C@H](CO)Cc3ccccc3)CC[C@]3(C)[C@H](CC[C@@H]4[C@@]5(C)CCCNC(C)(C)[C@@H]5CC[C@]43C)[C@@H]12`, which growth is on record?
**A.** -85.6% (active)

**Q.** How did the growth turn out when `O=C1c2cccc3c(-c4ccc5c(c4)ncn5C4CCCCC4)ccc(c23)C(=O)N1CCO` was run?
**A.** 74.4%

**Q.** How did the growth turn out when `O=C(/C(=C\c1ccc([N+](=O)[O-])cc1)S(=O)Cc1ccc(F)cc1)c1ccc(F)cc1` (stereo not drawn) was run?
**A.** -22.4% (active)

**Q.** With `NNC(=O)c1ccc(-n2nc(-c3ccccc3)c3ccccc32)cc1` as the compound, how does the growth read?
**A.** 80.7%
